# Source: PubChem BioAssay (The Scripps Research Institute Molecular Screening Center)
# MsrA act: bovine methionine sulfoxide reductase A activation. purified bovine MsrA, absorbance read-out. activation, % at 10.6 µM. 360,000 compounds, 0.3% hits. AID 602163; in the data active = activation above about 7.5%;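 note: 0% = vehicle and 100% = reference activator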
# SMARCA2 activ: increases SMARCA2 function in MMTV reporter cells. MG213 cells, MMTV-luciferase reporter, dexamethasone, overnight. activation, % at 9.1 µM. 370,000 compounds, 1% hits. AID 652017; in the data active = activation above about 7.8%;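 note: 0% = vehicle wells and 100% = reference activator wells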
# MsrA inhibitor: inhibitors of bovine MsrA. purified bovine MsrA, absorbance read-out. inhibition, % at 15.5 µM. 360,000 compounds, 0.75% hits. AID 651718; in the data active = inhibition above about 4.5%;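 note: 0% = vehicle wells with enzyme and 100% = reference inhibitor wells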
# KLK7 zymogen act: activates the human kallikrein-7 zymogen; P49862; purified proKLK7, EDANS-DABCYL substrate fluorescence; 100% is mature enzyme control, 0% vehicle; activation, % at 7 µM; 370,000 compounds, 0.9% hits; AID 652039;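 active = activation above the mean of all tested compounds plus 3 SD, computed per campaign excluding outliers beyond control limits, cut at about 13% in these data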
# Target sequence (P49862 whole entry, looked up): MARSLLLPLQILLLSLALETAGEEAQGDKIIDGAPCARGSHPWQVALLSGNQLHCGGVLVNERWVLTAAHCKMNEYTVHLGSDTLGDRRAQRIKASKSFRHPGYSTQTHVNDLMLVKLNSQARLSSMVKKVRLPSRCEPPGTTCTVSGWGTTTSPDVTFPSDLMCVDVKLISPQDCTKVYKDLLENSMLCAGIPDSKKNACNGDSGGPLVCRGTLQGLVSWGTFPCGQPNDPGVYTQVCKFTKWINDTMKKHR
# SMARCA2 conf: confirmation of SMARCA2 (BRM) function activators; shares compounds with SMARCA2 activ; activation, % at 9.1 µM; 3,500 compounds, 30% hits; MG213 cells, MMTV-luciferase with dexamethasone, luminescence, overnight; MG213 cells expressing E1A, Rb sequestered; DMSO wells 0%, reference activator 100%;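 active = activation above its plate's cutoff, the mean activation of tested wells plus 3 SD, cut at about 7.9% in these data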
# GAL4-VP16 Luc: GAL4-VP16 reporter activation counter-screen; shares compounds with SMARCA2 activ; HEK293 GAL4-VP16 pG5luc reporter, luciferase luminescence; scaled: DMSO wells 0%, SAHA wells 100%; activation, % at 9.1 µM; 3,500 compounds, 41% hits; AID 686939;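 active = activation above the solvent-only control well mean plus 3 SD, averaged across control plates, cut at about 5.2% in these data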
# Active calls of the source: *; . = no result shown. Only some compounds are listed: those with a hit (about 2.8% of all), similar ones and a draw of the others.
SMILES,MsrA act,SMARCA2 activ,MsrA inhibitor,KLK7 zymogen act,SMARCA2 conf,GAL4-VP16 Luc
COc1ccc(-c2cc3c(nn2)-c2ccccc2C3=O)cc1,4,11*,0,0,8.7*,5.2*
CC(O)(c1ccccc1)c1ccc2ccccc2n1 (stereo not given),-1,-2,-1,0,.,.
CC(C)c1ccc2[nH]c3nc(SCC(=O)N4CCOCC4)nnc3c2c1,-3,9.7*,1,-2,4,5.8*
C[C@@H]1Cc2cc(O)c(O)c(O)c2C(=O)O1,.,-1,.,1,.,.
COc1ccc(/C=N/Nc2cc(C)nc3c(C)cccc23)cc1,-4,9.1*,0,0,32*,1
CCOc1ccc(NC(=O)CSc2nccn2C)cc1,-5,8.8*,0,0,6,4
O=C(N/N=C/c1ccccn1)c1ccc(Cl)cc1,-2,13*,1,0,-7,21*
COc1ccc(/C=N/NC(=O)c2ccc(COCC(F)(F)C(F)F)cc2)cc1,1,-2,0,0,.,.
COc1ccc(C)cc1NC(=O)c1cnc2n(c1=O)CCS2,-10,9.8*,3,0,3,2
Cc1cc(C(=O)Nc2ccccc2)oc1C,-1,9.0*,0,0,4,11*
O=C(Nc1ccccc1)c1cc2ccccc2o1,-2,13*,-1,0,4,5
C(=N\Nc1nncc2ccccc12)/c1ccccc1,-4,5,1,-1,.,.
Cc1oncc1C(=O)Nc1ccc2ccccc2c1,-3,9.1*,0,0,9.3*,5
COCc1cc(C)nc(SCC(=O)Nc2ccc(C)c(C)c2)c1C#N,-5,8.1*,-2,0,4,4
Cc1ccc(S(=O)(=O)Nc2ccc(-c3nnc(SCc4ccccc4Cl)o3)cc2)cc1,-2,4,0,0,.,.
S=C(NC1CCCCC1)N1CCOCCOCCN(C(=S)NC2CCCCC2)CCOCC1,-2,-2,0,0,.,.
CCc1ccc(S(=O)(=O)NCCc2cn3cccc(C)c3n2)s1,-3,8.1*,1,0,0,0
COC(CNC(=O)c1ccc2nc(-c3ccccc3)c(-c3ccccc3)nc2c1)OC,-1,-3,2,-8,.,.
Cc1coc2c(C)c3oc(=O)cc(-c4ccccc4)c3cc12,0,0,1,-1,.,.
NC(CSC(c1ccccc1)(c1ccccc1)c1ccc2c(c1)OCO2)C(=O)O (stereo not given),0,-1,0,0,.,.
COc1ccc2c(=O)cc(-c3ccccc3F)oc2c1,-2,9.9*,-1,-1,8.4*,5.6*
COc1cccc(NC(=O)Nc2c(-c3ccc(C)cc3)nc3ncccn23)c1,.,-1,.,-3,.,.
CC(=O)N=C(N)Sc1nc2ccccc2[nH]1,0,9.7*,0,0,6,9.2*
Cc1cc2oc(=O)cc(CNc3ccccc3F)c2cc1O,0,-1,-1,0,.,.
Cc1ccccc1Cn1cc(CN2[C@@H](Cc3ccccc3)COc3cc(Br)ccc3S2(=O)=O)nn1,.,-4,.,0,.,.
SMILES,MsrA act,SMARCA2 activ,MsrA inhibitor,KLK7 zymogen act,SMARCA2 conf,GAL4-VP16 Luc
O=C(Nc1ccc2ccccc2c1)C(c1ccccc1)n1c(=O)c(-c2cc3ccccc3[nH]2)nc2ccccc21 (stereo not given),.,6,0,-20,.,.
COC(=O)[C@]12C[C@H](CC(=O)N3CCN(C(=O)c4ccco4)CC3)C(=O)N(Cc3ccc4c(c3)OCO4)C1=C[C@H](COCc1ccccc1)O[C@@H]2C,.,2,0,0,.,.
CC(=O)N1CCC(C(=O)N2c3ccccc3N=C(c3ccc(C(F)(F)F)cc3)C2C(=O)NC(C)C)CC1 (stereo not given),.,-4,2,5,.,.
COC(=O)c1sc2nc(-c3ccco3)ccc2c1N,-4,8.0*,2,-5,14*,6.5*
CCOc1ccc(N=c2oc3cc(O)ccc3cc2C(=O)NCC2CCCO2)cc1 (stereo not given),-2,-2,0,6,.,.
C[C@H]1NS(=O)(=O)c2cccc(Cl)c2O[C@@H]1c1ccccc1,.,-2,0,0,.,.
O=C(Cn1sc2ccccc2c1=O)Nc1ccc(F)cc1,7,9.2*,0,0,11*,0
O=C(/C=C/Nc1cccc(O)c1)c1ccccc1,-4,8.1*,2,0,6,8.1*
CCc1ccc(OC(=O)Nc2ccccc2)cc1,-1,10*,-1,0,9.2*,12*
CNc1snc(C)c1C(=O)OC(C)C(=O)Nc1cccc(OC)c1 (stereo not given),-10,-3,-1,0,.,.
c1ccc(OCc2nc(-c3cccs3)no2)cc1,-2,11*,-1,1,9.2*,6.6*
O=C(COC(=O)c1nc(Cl)c(Cl)c(Cl)c1Cl)c1ccc[nH]1,-1,9.3*,0,0,20*,1
CCCc1ccc(OCc2ccc(C(=O)N3CCSCC3)o2)cc1,-9,8.3*,0,-1,4,7.4*
N#C/C(=C\c1cccnc1)c1nc2c(s1)CCCC2,-8,8.5*,0,4,7,16*
O=C(Nc1nnc(-c2cccnc2)s1)c1cnc2ccccc2c1,.,8.0*,.,0,6,3
COc1ccc(C2CC(=O)C(c3ccc(Cl)cc3)=CN2Cc2ccccc2)cc1 (stereo not given),.,-1,0,0,.,.
Cc1cc(C)c2[nH]c(C(=O)Nc3ccc4c(c3)OCO4)cc2c1,-2,8.0*,0,0,0,3
Cc1cccnc1C1=NOC(Cc2ccccc2)C(=O)N1CCOc1ccc(F)cc1 (stereo not given),-1,-1,-1,0,.,.
O=C(Nc1nnc([C@H]2C[C@H](O)[C@@H](CO)O2)s1)c1cccc(OC(F)(F)F)c1,-1,-2,1,0,.,.
O=C(NCc1ccccc1)C(c1ccc(F)cc1)N(C(=O)c1csnn1)c1ccccc1 (stereo not given),-11,-1,1,0,.,.
O=Cc1ccc(OCc2ccc3ccccc3c2)cc1,-1,8.2*,0,-1,5,6.1*
CC(C)/C=C/C(=O)N1CCC(N2CCC(C(=O)NCC3CCCO3)CC2)CC1 (stereo not given),-6,-1,0,-1,.,.
CC1(N=Cc2cc(Cl)ccc2O)COP(=O)(Nc2ccccc2)OC1 (stereo not given),-1,8.2*,1,-1,-1,1
O=C(CSc1nnc(-c2cnccn2)n1-c1ccccc1)Nc1ccc2c(c1)OCCO2,.,-4,.,0,.,.
COc1ccc(-c2nc3ccccn3c2C=O)cc1,-2,8.7*,2,0,8,9.0*
Cc1ccsc1C(=O)OCC(=O)NCc1cccs1,0,5,-2,0,.,.
Cc1ocnc1C(=O)Nc1ccc(Cl)cc1,-2,9.3*,2,0,6,5
O=C(/C=C/c1ccccc1Cl)Nc1ccc(-c2nnc3n2CCCCC3)cc1,-3,10*,0,-1,-4,-1
